# From PubChem BioAssay (EPA / NIEHS)
# Calls of active or inactive are those of the source. How the source made its calls: active means hit-call score of the fitted dose curve at least 0.9, where 1 is the maximum; inactive means score below 0.9.
# Read-out: catalase (CAT), CAT (gene 847)
# Test: LTEA_HepaRG_CAT: Life Technologies and Expression Analysis (LTEA) Assay for catalase (CAT) using HepaRG (AID 2283452);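 on AC50: TaqMan qRT-PCR signal normalized to ACTB GAPDH and POLR2A housekeeping genes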
# Settings: mRNA level, 48 h; actives raise or lower the signal
# Procedure: LTEA_HepaRG is a cell based, multiplexed-readout assay that uses HepaRG, a human liver cell line, with measurements taken at 48 hours after chemical dosing on a 96-well plate.LTEA_HepaRG_CAT is one of 102 assay component(s) measured in the LTEA HepaRG cell culture assay. It is a marker of Oxidative Stress.Data from the assay component LTEA_HepaRG_CAT was analyzed into 1 endpoint. This assay endpoint, LTEA_HepaRG_CAT, was analyzed with bidirectional fitting relative to DMSO as the negative control and baseline of activity. Using a type of inducible reporter, measures of mRNA induction for gain or loss-of-signal activity can be used to understand regulation of transcription factor activity. To generalize the intended target to other relatable targets, this assay endpoint is annotated to the catalase intended target family, where the subfamily is oxidative stress.
# A total of 1060 chemcials from the ToxCast library were tested in eight-point concentration-response experiments. Cell culture and cytotoxicity assays were conducted at Thermo Fisher Scientific's Custom Services facility (Madison, WI). A single lot of human HepaRG cells (Thermo Fisher Scientific, Frederick, MD) was used for the cell culture experiments. 96-well format collagen type I coated plates of human HepaRG cells were prepared using established methods. Briefly, cryopreserved HepaRG cells were thawed, plated at a density of approximately 100,000 cells/well in HepaRG Thaw, Plate, and General Purpose media (HPRG770, Thermo Fisher Scientific), and incubated for 48 hours. 0.5% DMSO was selected as vehicle control to balance the requisite need of DMSO in HepaRG cultures to maintain differentiation (for example, baseline metabolism, proportions of hepatocytes vs. cholangiocytes), while enabling further hepatic receptor pathway activation (for example, PXR and CAR) in response to chemical exposure. 48 hours after plating, the culture medium was replaced with HepaRG Serum-Free Incudtion Media. Cells were exposed to each test chemical in duplicate and maintained in CO2 incubators for another 48 hours. Chemical plates were thawed to room temperature and 200x concentrations of treatment groups were prepared. 8-point conentration-reponse curves were made with the highest exposure at 100 uM, followed by half-log dilutions, all in 0.5% DMSO. Each test plate contained variouse controls, induction positive controls (1mM phenobarbital), cytotoxicity positive controls ([…] aflatoxin B1), vehicle controls (0.5% DMSO), and total lysis controls (0.5% DMSO). Cell morphology images were taken using an Essen IncuCyte FLR automated microscope, with six 96-well plates imaged in about 24 minutes. Images were captured and exported and JPEG files. Spent culture media was transfered to black-well plates for the LDH assay, and remaining media was sorted at -80 C for later use. Cells were treated with RLT buffer and frozen until shipped for gene expression analysis. Total RNA was isolated from the cell suspension in 75 uL of Buffer RLT (Qiagen, Germantown, MD 20874) by Quintiles/Expression Analysis (Durham, NC) using a custom isolation procedure. Total RNA from each plate well was transferred to a preamplification plate. Fluidigm's 96.96 Dynamic ArrayTM (Fluidigm, Amsterdam, the Netherlands) technology was used for gene expression analyses by quantitative reverse transcription polymerase chain reaction (qRT-PCR, performed by Quintiles/Expression Analysis, Durham, NC)89. Standard TaqManTM Assays (Applied Biosystems/ThermoFisher Scientific, Foster City, CA) were used to assess the expression of 93 genes selected based on their selectivity and sensitivity to important hepatic receptors known to be modulated by environmental chemicals; importance in human hepatocyte functionality; and hepatotoxicity. […]
Structure (SMILES),outcome,AC50
C=CCOC(=O)c1ccccc1C(=O)OCC=C,inactive,
CCc1c(C(=O)NN2CCCCC2)nn(-c2ccc(Cl)cc2Cl)c1-c1ccc(Br)cc1,,41 µM (active)
NC(=O)Cn1c(=O)cc(CCN2CCN(c3nccc4sccc34)CC2)c2ccc(F)cc21,inactive,
Oc1ccc2c(c1)OC[C@@H](N1CCC(O)(c3ccc(F)cc3)CC1)[C@H]2O,inactive,
CCCCCCCCCCO,inactive,
Cc1ccc(C(C)C)c(O)c1,inactive,
Cc1c(C(=O)O)c(O)cc2c1C(=O)c1c(O)c([C@@H]3O[C@H](CO)[C@@H](O)[C@H](O)[C@H]3O)c(O)c(O)c1C2=O,inactive,
CN1CCN(Cc2cc(-c3ccc4[nH]c(=O)oc4c3)co2)[C@@H](c2ccc(F)cc2)C1,,81.7 µM (active)
Clc1cc(Cl)c(Cl)cc1Cl,inactive,
O=C(O)Cc1ccccc1Nc1c(Cl)cccc1Cl,inactive,
COc1cc(C=O)ccc1O,inactive,
CC(=O)C(C)=CC1C(C)=CCCC1(C)C (stereo not given),inactive,
CCOC(=O)CCC(=O)OCC,inactive,
C=CCc1ccc(O)c(OC)c1,inactive,
Cc1ccc(C)c(C)c1,inactive,
CC(=O)Oc1ccccc1C(=O)O,inactive,
Nc1ccc2c(c1)C(=O)c1ccccc1C2=O,,1.57 µM (active)
Cc1nc(-c2ccc3c(c2)CCN(CCC2CCC(NC(=O)/C=C/c4ccc(F)cc4)CC2)CC3)no1 (stereo not given),inactive,
O=c1[nH]cc(F)c(=O)[nH]1,,30.7 µM (active)
CC=Cc1ccc(O)c(OC)c1,inactive,

Structure (SMILES),outcome,AC50
CCCCN(CCCC)CCCC,inactive,
COC(=O)c1ccc(O)cc1,inactive,
CCCCC(CC)COC(=O)CC(C(=O)OCC(CC)CCCC)S(=O)(=O)O (stereo not given),,86.6 µM (active)
CNC(=O)[C@H]1O[C@@H](n2cnc3c(NCc4cc(Cl)ccc4OCc4cc(C)no4)ncnc32)[C@H](O)[C@@H]1N,inactive,
CCNc1cccc(C)c1,inactive,
Cc1oc(-c2ccccc2)nc1CCOc1cccc2c1ccn2CCC(=O)O,,88.3 µM (active)
CC1(C)CC(N=C=O)CC(C)(CN=C=O)C1 (stereo not given),inactive,
CCCCOC(=O)CCCCCCCCC(=O)OCCCC,inactive,
COc1ccc2c(c1)c(CC(=O)O)c(C)n2C(=O)c1ccc(Cl)cc1,inactive,
Oc1ccc2ccccc2c1N=Nc1ccccc1,,9.92 µM (active)
CC(C)(C)c1cc(O)c(C(C)(C)C)cc1O,,78.8 µM (active)
CC(CO)OC(C)CO (stereo not given) (tested in a mixture with another compound),inactive,
CC(=O)OCCOCCOCCOC(C)=O,inactive,
CC(C)c1ccc(C(=O)N=C(N)N)cc1S(C)(=O)=O,inactive,
C[C@]12C=CC(=O)C=C1CC[C@@H]1[C@@H]2C(=O)C[C@@]2(C)[C@H]1CC[C@]2(O)C(=O)CO,inactive,
COc1cc(-c2nc(NC(=O)c3cc4cc(C)cc(C)c4n3CC(=O)O)sc2CCC2CCCCC2)c(OC)cc1Cl,,7.6 µM (active)
CCCCCCCCCCCC(=O)OC,inactive,
COc1ccc(S(=O)(=O)N2C(=O)[C@@](c3ccccc3OC)(N3C[C@H](O)C[C@H]3C(=O)N(C)C)c3cc(Cl)ccc32)c(OC)c1,,23.7 µM (active)
COCCOC[C@H](CC1(C(=O)NC2CCC(C(=O)O)CC2)CCCC1)C(=O)Oc1ccc2c(c1)CCC2 (stereo not given in full),inactive,
CCCCCCCC=O,,1.44 µM (active)
